CHX counter: affects cycloheximide protein synthesis inhibition readout, counter-screen. actives 12% (n = 300,000). cell reporter, cycloheximide protein synthesis inhibition counterscreen. max response, %. AID 2314; in the data active means max response mostly above about 13%, no sharp cut-off; inactive means mostly below about 14%; further: read at 38.3 µM for the half of the compounds with a filed dose; 0% is about no effect
Marburg entry inh: blocks Marburg virus binding to or entry into cells. Marburg virus pseudotyped entry inhibition, cell reporter. Potency, µM (top dose mostly 37.8 µM), inactives show at the highest dose activity change, negative = inhibition, hits mostly inhibitors. actives 1.8% (n = 300,000). AID 540276; calls by dose curve; tested in HEK293 cells; further: potency means the concentration at half of the fitted maximal effect; on the % scale 0 is the no-effect control and ±100 the full control effect
FMDV antiviral: foot and mouth disease virus antiviral activity. FMDV antiviral cell-based qHTS. Potency, µM (top dose mostly 57.9 µM), without a hit: at the highest dose activity change, negative = inhibition, usual class: inhibitors. actives 1.2% (n = 410,000); calls by dose curve; tested in HEK293T cells; further: read-out not given here; potency means the concentration at half of the fitted maximal effect; on the % scale 0 is the no-effect control and ±100 the full control effect; nearly all actives have a fitted effect of over 45% in size
HCV inh: inhibitors of hepatitis C virus infection. Potency, µM (titrated, usually from 41.8 µM), for inactives: at the highest dose activity change, negative = inhibition, usual class: inhibitors. actives 3.4% (n = 340,000). Huh7.5.1 HCVcc-Cre infection, luciferase reporter, 44 h; active means well fitted inhibition curve with a large enough effect; inconclusive means small, poorly fitted or top-dose-only effect, or another doubt; inactive means no such curve, though single readings can be large or run the other way; further: potency means the concentration at half of the fitted maximal effect; on the % scale 0 is the no-effect control and ±100 the full control effect
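Luciferase read-out (15 sec integration) after a 15 min room-temperature substrate step quantifies HCVcc-Cre infection. Cells, 1,000 per well, had compound added 4 h post-plating, then virus at ~0.5 moi, and were cultured 44 h.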
Shiga inhibitor: Shiga toxin inhibition; Vero cells, Shiga toxin protein synthesis inhibition reporter; inhibition, % at 38.7 µM; actives 9.2% (n = 290,000); AID 2315; in the data active means inhibition mostly above about 28%, no sharp cut-off; inactive means mostly below about 43%; further: 0% is about no effect
LASV entry inh: blocks Lassa virus binding to or entry into cells. Lassa virus pseudotype entry inhibition, cell reporter. Potency, µM (top dose mostly 37.9 µM), for inactives: at the top dose activity change, negative = inhibition, usual class: inhibitors. AID 540256. actives 1.2% (n = 300,000); calls by dose curve; tested in HEK293 cells; further: potency means the concentration at half of the fitted maximal effect; on the % scale 0 is the no-effect control and ±100 the full control effect; nearly all actives have a fitted effect of over 50% in size
An asterisk follows results filed as active; ? = inconclusive; · = no result given; [ ] = dose if it differs, or a comment. Shown are actives, neighbours in structure and some others; about 13% of the full set was active somewhere.

SMILES | CHX counter | Marburg entry inh | FMDV antiviral | HCV inh | Shiga inhibitor | LASV entry inh
CSc1nc(N)n2nc(C(C)(C)C)cc2n1 | 15* | 0% | 26% | 11% | 26 | 0%
O=C(NNC(=S)Nc1ccccc1)c1cccs1 | 38* | -15% | 52% | 27% | 47* | 2%
C=CCn1cccc(C(=O)Nc2ccc(SC)cc2)c1=O | 53* | · | -10% | ? | 93* | ·
O=C(O)C1C2C=CC(O2)C1C(=O)Nc1cccc(C(F)(F)F)c1 (stereo not given) | -1 | · | 0% | 12% | -6 | ·
Cc1cccc(C(=O)NCC(c2ccco2)N(C)C)c1 (stereo not given) | 6 | ? | 4% | 12% | 7 | 16%[46.1 µM]
O=C(CNC(=O)c1ccccc1Cl)OCc1cc(=O)n2ccsc2n1 | · | · | -22% | · | · | -3%[46.1 µM]
O=C(c1cnn2c(C(F)(F)F)cc(-c3cccs3)nc12)N1CCN(C(c2ccccc2)c2ccccc2)CC1 | 9 | 13µM* | -7% | ? | -2 | ?
CN(C)/C=N/c1sc2c(c1C#N)CCCC2 | 35* | ? | 34% | -20% | 116* | ?
Cc1cccc(Nc2ccc([N+](=O)[O-])cn2)c1 | 25* | · | 77% | -10% | 63* | ·
S=C(Nc1ccccc1Cl)N1CCC(c2ccccc2)C1 (stereo not given) | 44* | 20%[46.1 µM] | 30% | 2% | 131* | 1%
CC1CCN(CCOc2ccc(C(=O)c3ccccc3)cc2)CC1 | 2 | ? | -21% | -23% | 5 | -27%
Cc1cc(C)c(O)c(-c2cc(C(=O)NCc3ccccc3)[nH]n2)c1 | -3 | ? | -6% | ? | -16 | ?
CN(C)C(=O)CSc1nc2ccc(C(=O)c3ccccc3)cc2[nH]1 | 23* | · | 42% | -9% | · | ·
CCCCCC(=O)NC(=S)Nc1ccc(N2CCOCC2)cc1 | 12 | 25% | 20% | 5% | -8 | 1%
CC1CCCCC12NC(=O)N(CC(=O)Nc1ccc3c(c1)OCO3)C2=O (stereo not given) | · | · | -15% | · | · | ·
O=C(OCCN1CCOCC1)c1ccc(OCCN2CCOCC2)cc1 | -2 | ? | -2% | 6% | -7 | -15%
CC1CC(C)CN(CC(=O)Nc2ccc3c(c2)OCCO3)C1 (stereo not given) | 48* | ? | 35% | 14% | 74* | ?
O=C(NCC(=O)N1CCCCC1)c1ccc(Cl)cc1Cl | 49* | -2%[46.1 µM] | 0% | 3% | 58* | 22%
CCn1nc(C)cc1C(=O)NC1CCCc2c1cnn2-c1ccc(C)c(C)c1 (stereo not given) | 4 | ? | 10µM* | ? | -26 | ?
CC(C)c1nnc(NC(=O)CCC(=O)NC2CCCCC2)s1 | -5 | -27% | 2% | 16% | -10 | 3%
CCCC[C@@H]1CNC(=S)N1CCC12CC3CC(CC(C3)C1)C2 | -2 | · | 9% | -13% | -4 | ·
Cc1ccc(C(=O)NC(=S)Nc2cc(C(F)(F)F)ccc2Cl)cc1 | 7 | ? | -9% | -5% | 53 | -17%
Cc1cc(C)c(NC(=O)c2cc(S(=O)(=O)N3CCOCC3)ccc2F)c(C)c1 | 5 | · | 2% | -4% | -1 | ·
Cn1c(C(=O)NCc2ccc3c(c2)OCO3)cc2sccc21 | 7 | ? | 33% | · | 4 | 15%[14.3 µM]
Cc1cc([N+](=O)[O-])ccc1NC(=O)c1cc2ccccc2o1 | 30* | -1% | 43% | 1% | 168* | ?
SMILES | CHX counter | Marburg entry inh | FMDV antiviral | HCV inh | Shiga inhibitor | LASV entry inh
CCOC(=O)c1ccc(NC(=S)N2CCC(O)CC2)cc1 | 39* | ? | 52% | 8% | 66 | 6%
CCc1ccc(NC(=O)CCNC(=O)N2C[C@H]3C[C@@H](C2)c2cccc(=O)n2C3)cc1 | 27* | · | 18% | -12% | 31* | ·
c1ccc(Cc2nn3c(COc4ccccc4)nnc3s2)cc1 | 13* | 11% | 115% | 9% | 60* | -13%
C/C(=N\NC(=O)c1ccc(Cl)cc1)c1ccccn1 | 40* | 0.89µM* | ? | 3.2µM* | 85* | 1.3µM*
COc1cc(O)c(C(CC(=O)N2CCOCC2)c2ccc3c(c2)OCO3)c(OC)c1 (stereo not given) | -1 | · | -8% | 11µM* | -3 | ·
CCc1ccc(OCC(=O)Nc2ccc3c(c2)OCCO3)cc1 | 27* | ? | 25% | -1% | 30 | -20%[46.1 µM]
O=c1c2ccccc2nnn1CSc1nnc(-c2ccco2)o1 | 20* | 11%[46.1 µM] | 55% | 8% | 38 | ?
O=[N+]([O-])c1ccc(-c2nc(NCc3cccnc3)c3ccccc3n2)cc1 | 23* | · | -8% | -15% | 53* | ·
